Measured values: ChEMBL document CHEMBL1157539, “Thousands of chemical starting points for antimalarial lead identification” (Nature, 2010)

Key:
Assay type in all cases: functional
Plasmodium falciparum [1] = experiment: GSK_TCMDC: Inhibition of Plasmodium falciparum 3D7 in whole red blood cells, using parasite LDH activity as an index of growth. Test compounds present at 2uM
Plasmodium falciparum [2] = experiment: GSK_TCMDC: Inhibition of Plasmodium falciparum Dd2 in whole red blood cells, using parasite LDH activity as an index of growth. Test compounds present at 2uM
HepG2 = experiment: GSK_TCMDC: Percent inhibition of human HepG2 cell line. Test compounds present at 10uM.

| Compound | Inhibition (Plasmodium falciparum [1]) | Inhibition (Plasmodium falciparum [2]) | Inhibition (HepG2) |
| --- | --- | --- | --- |
| CN(C)C(=O)n1cnc(S(=O)(=O)N(C)c2ccc(Cl)cc2)n1.Cl | 88% | 80% | 7% |
| FC(F)(F)c1cccc(-c2cc(NCCCn3ccnc3)nc(-c3ccncc3)n2)c1 | 100% | 100% | 50% |
| COc1ccc(-c2ccc(NC(=O)c3ccc(F)cc3)cc2)cc1CN1CCCN(C)CC1.O=C(O)C(F)(F)F | 98% | 35% | 29% |
| CC(C)CNc1c2c(nc3cnn(-c4c5c(nc6cn[nH]c46)CCCC5)c13)CCCC2 | 100% | 0% | 7% |
| CCOc1ccc(-c2nc(NC(=O)COc3ccc(OC)cc3)sc2C)cc1 | 99% | 87% | 0% |
| CN(C)CC(=O)Nc1cccc(Nc2nccc(NCC(O)c3ccccc3)n2)c1 (stereo not drawn) | 100% | 3% | 30% |
| C[C@H]1CN(Cc2cccc(-c3cc(CNC(=O)c4cccc(CN5CCN(CCOc6ccccc6)CC5)c4)ccc3F)c2)CCN1.O=C(O)C(F)(F)F | 91% | 88% | 59% |
| O=C(Cn1c(SCc2cccc(F)c2F)cc(=O)c2ccccc21)N(CCCn1ccnc1)Cc1ccc(-c2ccc(C(F)(F)F)cc2)cc1 | 99% | 99% | 21% |
| COC(=O)C(Cc1ccccc1)C(CSCc1ccc(OC)cc1)C(=O)N[C@@H](C(=O)OC(C)(C)C)c1ccc(C(C)(C)C)cc1 (stereo partly drawn) | 93% | 44% | 0% |
| Cc1cccc2nc(-c3cccc(-c4ccc(CNCc5ccccc5)cc4)c3)[nH]c12.O=C(O)C(F)(F)F | 99% | 100% | 33% |
| COc1ccc(NC(=O)/C=C/c2ccc(Oc3ccccc3Cl)c([N+](=O)[O-])c2)cc1OCCN(C(C)C)C(C)C | 99% | 97% | 31% |
| CN1CCN(c2ccc(-c3cccc(NC(=O)c4ccc5ccccc5c4)c3)nn2)CC1 | 94% | 26% | 17% |
| NCc1ccc(CNCc2cccc(-c3cccc(-c4nc5ccccc5[nH]4)c3)c2)cc1.O=C(O)C(F)(F)F | 100% | 11% | 7% |
| O=C(NC1CC1)c1ccc(N2CCC(c3ccccc3)CC2)nc1.O=C(O)C(F)(F)F | 93% | 92% | 16% |
| COc1ccc(CNC2CCN(C)CC2)cc1-c1ccc(S(=O)(=O)NCc2cccnc2)s1.O=C(O)C(F)(F)F | 100% | 3% | 10% |
| COc1ccc(-c2cnc3[nH]cc(-c4ccc(C(=O)O)cc4)c3c2)cn1.O=C(O)C(F)(F)F | 95% | 99% | 35% |
| O=C(NCCCc1ccccc1)c1csc(C2CCCN(C(=O)c3ccc(O)c(-c4ccccc4)c3)C2)n1 (stereo not drawn) | 97% | 97% | 5% |
| COc1ccc2nccc([C@@H](O)CN3CCC(NC(=O)C(=Cc4ccc(C#N)cc4)c4ccc(-c5ccccc5)cc4)CC3)c2c1 | 100% | 84% | 5% |
| O=C(Nc1cc(Cl)c(Cl)cc1NC(=O)c1cccc(-c2ccccc2)c1O)c1cccc(-c2ccccc2)c1O | 100% | 100% | 79% |
| COc1ccccc1/C=C/C(=O)NC1CCC(CCN2CCc3ccc(-c4cc(C)no4)cc3CC2)CC1.Cl (stereo not drawn) | 95% | 11% | 47% |
| OC(Cn1ccnc1)(c1ccc(Cl)cc1Cl)C1CCCCC1 (stereo not drawn) | 98% | 58% | 7% |
| Cc1cc(N[C@@H](Cc2ccccc2)C(=O)NCc2cccc(F)c2)nc(NCCc2ccc(F)cc2)n1.O=C(O)C(F)(F)F | 99% | 69% | 0% |
| CCCNCc1ccc(-c2ccc(CN(CC3CCCO3)C(=O)COc3ccccc3Cl)cc2)nc1.O=C(O)C(F)(F)F (stereo not drawn) | 89% | 11% | 5% |
| CN(C)CCNc1nccc(N2CCc3ncnc(Nc4ccc(OCc5cccc(F)c5)c(Cl)c4)c3C2)n1 | 100% | 97% | 65% |
| O=C(O)C(F)(F)F.c1cc(CN2CCC(CCN3CCCCC3)CC2)cc(-c2cccc(-c3nc4ccccc4[nH]3)c2)c1 | 100% | 100% | 95% |
| O=C(N[C@@H](Cc1ccccc1)C(=O)NC1CCCCCC1)c1ccc(O)c(-c2cccc(C(F)(F)F)c2)c1 | 98% | 70% | 0% |
